Shown is part of a subset that was picked to be rich in hits.
Pf Dd2 inh: qHTS Primary assay for Inhibitors of Plasmodium falciparum Dd2 growth in vitro | P. falciparum Dd2 growth, SYBR Green, 72 h | Potency, µM (series often up to 28.9 µM), for inactives: top-dose activity, negative = inhibition, most hits filed as inhibitors | 120,000 compounds, 4.3% hits | AID 1347417, 2020; active = well fitted inhibition curve with a large enough effect;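 note: plate controls were DMSO vehicle for no effect and reference drug for full effect; nearly all actives have a fitted effect of over 65% in size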
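Readout: SYBR Green fluorescence, 485 nm excitation, 535 nm emission, after ~16 h lysis at 37C. Before that, Dd2-infected red cells (2.5% hematocrit) grew 72 h with compound, 29 uM top final concentration.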
An asterisk follows results filed as active; i = inactive; [ ] = dose if it differs, or a comment. Potency is the fitted concentration of half-maximal effect.

SMILES | Pf Dd2 inh
COc1ccc(CN2C(=O)[C@@H]3C[C@@H](CN3C(C)C)Oc3ccccc32)cc1 | 26%[44.1 µM]
Cc1ccc(CNC(=O)Cn2c(-c3cccs3)cc3cc(Cl)ccc32)cc1 | -10%
COc1ccc(-n2cc(CN3CCN(C)C(C)C3)c(-c3cccc(F)c3)n2)cc1 (stereo not drawn) | -14%
Cc1ccc(C(=O)N2CCc3sc(C(=O)NC(C)c4ccccc4)cc3C2)cc1 (stereo not drawn) | 7.1µM*
C=CCN1C[C@@H]2CN(C(=O)C(C)(C)NC(C)=O)C[C@]2(C(=O)O)C1 | -8%
Cc1ccc(Cn2cc(-c3ccncc3)cc2C(=O)N2CCN(C)CC2)cc1 | 6.3µM*
CCOC(=O)c1c(C)oc2nc(C)nc(NCCCN3CCN(c4cc(Cl)ccc4C)CC3)c12 | -20%
COc1ccccc1NC(=O)CSc1nc(-c2ccc(C)cc2)nc2c1Cc1c(CO)cnc(C)c1O2 | -25%
Cc1cc(CN(C)C(=O)CC(c2ccccc2)c2ccc3c(c2)OCO3)n[nH]1 (stereo not drawn) | i
COc1ccc(NC(=O)C2CC(=O)N(c3n[nH]c4ccccc34)C2)cn1 (stereo not drawn) | -12%
Fc1ccc(C2=CC(c3ccc(F)cc3)n3c(nc4ccccc43)N2)cc1 (stereo not drawn) | 67%
O=C(N[C@H]1CCN2C(=O)c3cc(-c4ccc(Cl)cc4)ccc3NC(=O)[C@H]12)c1cccs1 | -17%
COc1ccc(CN2C(=O)[C@@H]3C[C@@H](O)CN3C3(CN(C4CCN(C(C)=O)CC4)C3)C2=O)cc1 | -9%
O=C(c1cccc(C(F)(F)F)c1)N1CCC(c2nn(-c3ccc(Cl)cc3)c(=O)[nH]2)CC1 | i
CCCCN(C)CCCNC(=O)Cn1ncc2c3ccccc3n(Cc3ccccc3F)c2c1=O | 5.6µM*
c1cncc(-c2cnc([C@@H]3COCCN3Cc3ncc[nH]3)[nH]2)c1 | -10%[44.1 µM]
COc1cccc(-c2ccc(NC(=O)C3CCCN3C(=O)CNC(C)=O)cc2)c1 (stereo not drawn) | -20%
O=C(NC1CCCCC1)N1Cc2[nH]cnc2C[C@H]1c1nc(-c2ccc(Cl)cc2)no1 | -24%[44.1 µM]
CCNC(=O)CN1CCCC(CNC(=O)c2cccc(C(F)(F)F)c2)C1 (stereo not drawn) | -19%
Cc1cccc(C(=O)Nc2ccc3ncnc(N4CCCCC4)c3c2)c1 | i
COc1ccc(-c2noc([C@@H]3CCCN3C(=O)c3ccc(C(C)(C)C)cc3)n2)cc1 | i
O=C(NCc1ccccc1)c1ccc2nccn2c1 | -13%[44.1 µM]
CCN(CC)c1cc(C)c2cc(NC(=O)/C=C/c3cc(OC)c(OC)c(OC)c3)ccc2n1 | 1.1µM*
COc1cc(C)c2c(c1C)C[C@H](C(C)C(=O)N1CCN(c3ccc(F)cc3)CC1)CC2 (stereo partly drawn) | -10%[44.1 µM]
CC(=O)Nc1ccc(C(=O)NC2CCN(c3cc(-c4cccs4)[nH]n3)C2)cc1 (stereo not drawn) | i
SMILES | Pf Dd2 inh
CC(C)NC(=O)C1CCc2nnc(-c3ccc(Cl)nc3)n21 (stereo not drawn) | 14%
O=C1CCN(S(=O)(=O)c2cccs2)CCCCCCN1 | -5%
CCOc1ccc(CNC(=O)c2ccc3c(c2)N(CC)CCS3)cc1 | 36%
CCOC(=O)c1c(C)oc2nc(C)nc(Nc3cccc(OC)c3)c12 | -9%
Cc1ccc(C(=O)N2CCCCCCN(C)C(=O)[C@@H]3CCC[C@@H]32)s1 | -14%
O=C(NCc1cccs1)c1ccc2c(c1)sc1nc(-c3ccc(F)cc3)cn12 | -12%
COc1ccc(-c2noc([C@@H]3C[C@H](NCc4ccccn4)CN3C)n2)cc1 | 10µM*
O=C1CC2CCCC(C1)N2C(=O)c1ccc(Cl)cc1 | -28%[44.1 µM]
O=C(NCc1ccc2c(c1)CCN2C(=O)c1ccccc1)c1ccc(Br)o1 | i
COc1cccc(-c2nc3c(c(SCC(=O)Nc4cccc(C)c4C)n2)Cc2c(CO)cnc(C)c2O3)c1 | 52%
CCOc1ccc(NC(=O)Cn2c(-c3ccc(F)cc3)nc(C)c(CCO)c2=O)cc1 | -17%
O=C(NCC1CN(Cc2ccncc2Cl)CC12CN(c1ccccc1)C2)c1ccccc1 (stereo not drawn) | -3%
COc1ccc(CN2C[C@@H](CO)[C@H](c3ccccn3)C2)cc1C | i
CC(NC(=O)Cc1cccn1-c1cccc(Cl)c1)c1ccccn1 (stereo not drawn) | i
CCc1nc(NC(=O)C2c3ccccc3C(=O)N(CCOC)C23CCCC3)sc1C (stereo not drawn) | 2µM*
COc1ccc(NC(=O)c2nc(C(O)c3ccccc3)oc2C)cn1 (stereo not drawn) | i
Cc1ccc(C)c(NC(=O)Nc2cc3c(cc2N2CCCCC2)n(C)c(=O)n3C)c1 | 10µM*
CC1CCCN(C(=O)c2cc3ccc4cccnc4c3[nH]2)C1 (stereo not drawn) | -13%
COc1cccc(C(=O)N2CCC(N3C[C@H](O)C[C@H]3C(=O)N3CC=C(c4ccccc4)CC3)CC2)c1 | 0.89µM*
O=C(Nc1cccc(-c2ccc(F)cc2)c1)C1CCCN1C(=O)c1ccncc1 (stereo not drawn) | -9%
COc1ccc(Cl)cc1CN(C)c1cc(C2CC(N)C2)ncn1 (stereo not drawn) | 10µM*
Cc1ccc(CNCc2c(C(=O)O)n(Cc3ccc(C)cc3)c3cc(C)ccc23)cc1 | -13%
CCOC(=O)c1ccc(CNC(=O)N2CCC3(CC2)CC(OCC)CCO3)cc1 (stereo not drawn) | 6%
CCOc1ccc(CCNC(=O)c2cc3c(=O)n(CC)c4ccccc4c3s2)cc1OCC | 11%
COc1ccccc1-c1nc(C2CC(=O)N(c3ccc(F)c(Cl)c3)C2)no1 (stereo not drawn) | 120%
SMILES | Pf Dd2 inh
C=CCNC(=O)CCc1c(C)nn(-c2ccc(F)cc2)c1Oc1ccccc1 | 7.9µM*
COc1cccc(N2CCN(C(=O)Cn3c(-c4cccs4)cc4ccccc43)CC2)c1 | -16%
CCOc1ccc(NC(=O)CCn2cnc3onc(-c4ccc(F)cc4)c3c2=O)cc1 | i
COc1ccccc1N1CCN(C(=O)CCc2conc2-c2ccc(C)cc2)CC1 | -12%
COc1ccc(-c2cc3c(ccn3C(C)C)c(C(=O)NCc3c(C)cc(C)[nH]c3=O)n2)cn1 | 6.3µM*
COCCN1Cc2[nH]nc(-c3ccccc3OC)c2CC1=O | 4%[44.1 µM]
O=C(CN1CCn2nc(CO)cc2C1)N1CCOc2ccccc21 | -9%
CC(C)c1nnc(C2CN(C(=O)Cc3ccsc3)CC23CCOCC3)o1 (stereo not drawn) | -14%
CN(c1ccccc1)c1ccc2nnc(-c3cc(C(=O)NCCc4ccccc4)ccn3)n2n1 | 8.9µM*
O=C(Nc1cc(Cl)cc(Cl)c1)N1CCCC1c1nncn1C1CCCC1 (stereo not drawn) | 11µM*
CCC(=O)N1CCc2cc(Br)cc(S(=O)(=O)NCc3ccccc3)c21 | i
CCN(CC)CCCNC(=O)c1ccc2nc(N3CCCCC3)sc2c1 | -9%
Cc1nc2cc(-c3nc(CC4CCN(C)CC4)nn3CCO)ccc2s1 | 6%
CC(=O)N1CCc2c(sc3c2c(=O)n(CCc2ccccc2)c(=O)n3Cc2ccccc2C)C1 | 7.9µM*
CN(C)[C@@H]1CN(C(=O)c2ccc(F)cc2)CC[C@]1(O)c1ccccc1 | -11%[5.79 µM]
CCn1cc(C(=O)N2CCN(c3ccc(F)cc3)CC2)c(=O)c2cc(S(=O)(=O)N(C)C3CCCCC3)ccc21 | -8%
COC[C@@H]1CN(Cc2ccc(OC)c(OC)c2)C[C@H]1c1ccncc1 | -25%
COc1ccc(CNC(=O)N2CCOCC2CC(=O)N2CCCC2)cc1 (stereo not drawn) | -11%
